pAkt inh: HTS Assay for Inhibitors of Akt Phophorylation: Primary Screen; Neuro2A IGF-stimulated pAkt S473 HTRF, 20 min; active compounds read low; activity change, % for hits at 50 µM; 0.32% of 360,000 active; in the data active = activity change below about -80%; inconclusive = mostly about -51% to -80%; note: % is set by controls: 0 for no effect and ±100 for the full control effect
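Neuro2A cells (4,500/well, DMEM with 0.5% FBS) were treated with compound at a single 50 µM final concentration, stimulated with 6 nM IGF for 20 min at 37 °C, and lysed. Phospho-Akt Ser473 was read by HTRF as 665/615 ratio ×10^4.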
gsp ag: qHTS for Agonist of gsp, the Etiologic Mutation Responsible for Fibrous Dysplasia/McCune-Albright Syndrome: qHTS; gsp mutant cells, cAMP HTRF, 30 min; Potency, µM (series often up to 76.9 µM), for inactives: at the highest dose activation (cAMP increase), actives largely listed as activators; 0.13% of 340,000 active; active = well fitted activation curve with a large enough effect; inconclusive = small, poorly fitted or top-dose-only effect, or another doubt; inactive = no such curve, though single readings can be large or run the other way; cell line not stated here;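 note: phosphodiesterase inhibitor Ro 20-1724 added with compounds to block cAMP breakdown; potency is the fitted concentration of half-maximal effect; nearly all actives have a fitted effect of over 60% in size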
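Cells in DMEM/10% FBS with G418 were pretreated with compounds in DMSO plus […] (300 uM stock) for 30 min at 37C. cAMP was measured by HTRF (cAMP-d2 plus anti-cAMP antibody-K) after 30 min at room temperature.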
RXFP1 ag: qHTS Assay for Agonists of the Relaxin Receptor RXFP1. Potency, µM (doses to about 57.5 µM), for inactives: at the top dose activation, most hits filed as activators. 0.3% of 370,000 active. AID 2676, 2010. HEK293T-RXFP1 cAMP TR-FRET, 30 min; response scale: percent of porcine relaxin response, buffer zero; active = well fitted activation curve with a large enough effect; inconclusive = small, poorly fitted or top-dose-only effect; note: potency is the fitted concentration of half-maximal effect; % is set by controls: 0 for no effect and ±100 for the full control effect; nearly all actives have a fitted effect of over 60% in size
Target sequence (Q9HBX9 whole entry, looked up): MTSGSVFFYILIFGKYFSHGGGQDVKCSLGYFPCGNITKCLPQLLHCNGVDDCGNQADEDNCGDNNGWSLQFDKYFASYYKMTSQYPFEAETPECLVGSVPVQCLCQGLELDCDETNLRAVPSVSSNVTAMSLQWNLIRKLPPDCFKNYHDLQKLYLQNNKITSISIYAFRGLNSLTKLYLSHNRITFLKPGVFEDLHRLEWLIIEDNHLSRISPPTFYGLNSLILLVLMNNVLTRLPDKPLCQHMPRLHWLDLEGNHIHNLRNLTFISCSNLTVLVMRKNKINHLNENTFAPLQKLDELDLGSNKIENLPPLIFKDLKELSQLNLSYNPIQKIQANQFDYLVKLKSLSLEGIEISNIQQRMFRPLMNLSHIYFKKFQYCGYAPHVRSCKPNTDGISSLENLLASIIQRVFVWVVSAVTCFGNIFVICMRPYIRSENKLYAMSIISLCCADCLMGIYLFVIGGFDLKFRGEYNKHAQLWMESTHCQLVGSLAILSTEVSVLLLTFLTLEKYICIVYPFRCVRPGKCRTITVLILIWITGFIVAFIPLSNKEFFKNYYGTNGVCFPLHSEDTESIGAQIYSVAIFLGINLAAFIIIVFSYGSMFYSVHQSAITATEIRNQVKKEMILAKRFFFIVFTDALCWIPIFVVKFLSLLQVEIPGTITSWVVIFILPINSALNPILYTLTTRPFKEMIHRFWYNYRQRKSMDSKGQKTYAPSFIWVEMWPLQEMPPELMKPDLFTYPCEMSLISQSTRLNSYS
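HEK293T cells stably expressing RXFP1 were pretreated with the PDE4 inhibitor Ro 20174, exposed to compounds for 30 min at 37C, lysed, and cAMP was read by TR-FRET. Data normalized to buffer (basal) and 29 nM porcine relaxin (100%).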
gsp antag: qHTS for Antagonists of gsp, the Etiologic Mutation Responsible for Fibrous Dysplasia/McCune-Albright Syndrome: qHTS | gsp-mutant cells, cAMP HTRF, 30 min | Potency, µM (top dose mostly 76.9 µM), without a hit: top-dose activity change, negative = inhibition, actives largely listed as inhibitors | 0.4% of 340,000 active; calls by dose curve; cell line not stated here;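 note: intracellular cAMP measured with PDE inhibitor Ro 20-1724 present during compound exposure; potency is the fitted concentration of half-maximal effect; % is set by controls: 0 for no effect and ±100 for the full control effect; nearly all actives have a fitted effect of over 65% in size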
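Cells in G418 medium, seeded 16-24 h, 37C; buffer exchange to DPBS + 1 mM CaCl2, 0.5 mM MgCl2, 0.05% BSA; cpds in DMSO + […] (300 uM stock), 30 min 37C; HTRF cAMP detection.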
RXFP1 antag: qHTS Assay for Antagonists of the Relaxin Receptor RXFP1 | Relaxin receptor 1 (Homo sapiens), Q9HBX9 | HEK293-RXFP1, relaxin-stimulated cAMP HTRF, 30 min; active compounds read low | activity change, negative = inhibition, % at 57.5 µM | 0.59% of 350,000 active | AID 1259400, 2018;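 active = activity change of -60% or lower, but not beyond a set lower limit; inconclusive = change between -60% and -40%, or beyond the set limit; inactive = change above -40%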; note: % is set by controls: 0 for no effect and ±100 for the full control effect
* marks the source's active call; other numbers are inactive results; i = inactive; ? = inconclusive; . = not tested or not shown; [ ] = dose if it differs, or a comment. Hits are enriched below; roughly 1.3% of the tested compounds scored in any of these assays.

SMILES	pAkt inh	gsp ag	RXFP1 ag	gsp antag	RXFP1 antag
O=C(/C=C/c1ccc(Cl)cc1)c1cccnc1	i	-7%	2%	22%	.
Fc1ccccc1COc1ccc(/C=N/n2cnnc2)cc1	i	30%	0%	3%	-7
CCCCNC(=O)C1CCC(CNS(=O)(=O)c2ccc(Cl)cc2)CC1 (stereo not given)	.	.	-2%	.	4
CC1CCCN(CCCNC(=O)c2nn(C)c3c2CS(=O)(=O)c2ccccc2-3)C1 (stereo not given)	.	16%	4%	-17%	-84*
CCOc1ccc(NC(=O)c2cccc(N3CCCS3(=O)=O)c2)cc1	.	.	-1%	.	-13
CCOC(=O)c1c(C)[nH]c(C(=O)COC(=O)CNS(=O)(=O)c2ccc(C)cc2)c1C	i	-17%	2%	32µM*	-10
Cc1ccc(-c2nc3cc(N)ccc3o2)c(C)c1	i	32µM*	17%	16%	2
O=C(O)CCC(=O)N1N=C(c2ccccc2)CC1c1ccc(Br)cc1 (stereo not given)	i	6%[15.4 µM]	-1%	40µM*	-2
COC(=O)c1ccc2nc(NC(=O)C(C)(C)C)sc2c1	i	-3%[15.4 µM]	0%	-25%	-85*
CCOC(=O)C1=C(C)OC(N)=C(C#N)C1c1ccccc1 (stereo not given)	i	15%	2%	16%	-1
COc1ccc(C(=O)n2nc(-c3ccco3)nc2NCc2cccs2)cc1	.	.	-1%	.	-7
CN(C)c1ccc(Cc2cc3c(O)ccc(O)c3cc(Cc3ccc(N(C)C)cc3)c2=O)cc1	i	-49%	.	-15%	-107*
CCC1CN(C(=O)Nc2cc(C)ccc2OC)c2cc(Cl)ccc2O1 (stereo not given)	.	.	-1%	.	-61*
Cc1cc(C(=O)N2CCCC(C(=O)c3ccc(Oc4ccccc4)cc3)C2)n[nH]1 (stereo not given)	i	-10%	2%	35µM*	-85*
CCOC(=O)c1c(NC(=O)c2noc3c2CC(C(C)(C)C)CC3)sc2c1CCCC2 (stereo not given)	.	.	-2%	.	1
COc1ccc(C(C)=O)cc1CSc1nnc(Nc2ccccc2C)s1	i	-46%	0%	11µM*	.
CCc1ccc(-n2nc(CO)c(C(=O)NC(C)c3ccc(Cl)cc3)n2)cc1 (stereo not given)	.	.	5%	.	-20
O=C(N/N=C/c1sc(N2CCOCC2)nc1-c1ccccc1)c1ccccc1Cl	i	-16%[15.4 µM]	0%	-8%	7
CCN1CCN(c2ncnc3c2cnn3-c2cc(Cl)ccc2C)CC1	.	.	1%	.	-1
COc1ccc(CC(=O)NNC(=O)c2ccccn2)cc1	i	-38%	2%	6%	-61*
Cc1ccccc1C(=O)c1cccn1CC(=O)NCCN1CCN(c2cccc(C)c2C)CC1	i	-17%	1%	-7%	-69*
Cc1ccc(NC(=O)C2SC(=Nc3ccccc3)C(C(=O)Nc3ccc(Cl)cc3)=C2N)cc1 (stereo not given)	i	-9%[15.4 µM]	-1%	-8%	-66*
O=C(NC1CCCC1)c1cc2cc(Br)ccc2o1	i	2.5µM*	1%	8%	0
CCCCCCn1c(SCC(=O)c2c(N)n(C)c(=O)n(C)c2=O)nc2ccccc21	-98%*	?	10%	11%	-15
Cc1ccc(CNC(=O)Cn2c(=O)n(-c3ccc(C)c(F)c3)c(=O)c3sc4ccccc4c32)cc1	.	.	14%	.	.
CC(C)N1CCC2(CC1)N=C(c1ccc3c(c1)OCO3)CC(c1cc(Cl)ccc1O)N2 (stereo not given)	i	33%	0%	-7%	-67*
O=C(c1ccccc1)N1CCN(c2ncnc3c2cnn3-c2ccccc2)CC1	i	-15%	0%	?	-6

Compound activity (PubChem)
